# Bioassay records: PubChem BioAssay, National Center for Advancing Translational Sciences (NCATS)
# Compounds with a hit are over-represented: about 10% of the library has one in this group of screens.
# G9a block: inhibitors of human histone lysine methyltransferase G9a; G9a H3K9 monomethylation, AlphaScreen, 2 h; Potency, µM (highest dose often 102 µM), for the others: at the highest dose activity, negative = inhibition, most hits filed as inhibitors; 350,000 compounds, 8.8% hits; AID 504332; also: % is scaled to controls: 0 for no effect and ±100 for the full control effect; nearly all actives have a fitted effect of over 75% in size
# Target sequence (Q96KQ7 913-1193 limits assumed): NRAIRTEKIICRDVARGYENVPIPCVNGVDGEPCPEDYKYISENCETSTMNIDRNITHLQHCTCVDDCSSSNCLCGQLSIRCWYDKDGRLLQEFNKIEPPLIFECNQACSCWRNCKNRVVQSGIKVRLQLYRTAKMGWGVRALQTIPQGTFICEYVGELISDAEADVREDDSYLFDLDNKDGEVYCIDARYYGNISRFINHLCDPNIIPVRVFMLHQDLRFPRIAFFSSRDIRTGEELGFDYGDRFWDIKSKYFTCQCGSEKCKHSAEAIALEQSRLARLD
#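 Methyltransferase reactions run at room temperature for 2 h (20 nM enzyme, 500 nM biotin-H3K9 peptide, 20 uM SAM) after a 15 min compound preincubation; product detected by AlphaScreen beads and anti-H3K9me1 antibody.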
# BAZ2B inh: blocks human BAZ2B. 360,000 compounds, 4.4% hits. AlphaScreen BAZ2B-H3K14Ac peptide displacement. AID 504333. Q9UIF8. Potency, µM (highest dose often 114 µM), without a hit: at the top dose activity change, negative = inhibition, actives largely listed as inhibitors; also: % is scaled to controls: 0 for no effect and ±100 for the full control effect; nearly all actives have a fitted effect of over 60% in size
#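 AlphaScreen luminescence quantifies BAZ2B engagement of H3K14Ac peptide; the protein and biotinylated peptide are both at 50 nM final, buffer PBS pH 7.4 with 0.01% Tween-20, all steps at room temperature.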
# JMJD2A Tudor inh: inhibitors of human JMJD2A Tudor domain | O75164 | AlphaScreen JMJD2A-Tudor / H3K4me3 peptide binding | Potency, µM (top dose mostly 114 µM), without a hit: at the highest dose activity change, negative = inhibition, actives largely listed as inhibitors | 390,000 compounds, 4.4% hits; also: % is scaled to controls: 0 for no effect and ±100 for the full control effect; nearly all actives have a fitted effect of over 50% in size
# HP1b chromo inh: inhibitors of HP1-beta chromodomain binding to methylated histone tails | AID 540317 | P83916 | Potency, µM (titrated, usually from 114 µM), inactives show at the highest dose activity change, negative = inhibition, actives largely listed as inhibitors | AlphaScreen HP1-beta / biotin-H3K9me3 peptide binding | 390,000 compounds, 0.56% hits; also: nearly all actives have a fitted effect of over 70% in size
# Target sequence (P83916 whole entry, looked up): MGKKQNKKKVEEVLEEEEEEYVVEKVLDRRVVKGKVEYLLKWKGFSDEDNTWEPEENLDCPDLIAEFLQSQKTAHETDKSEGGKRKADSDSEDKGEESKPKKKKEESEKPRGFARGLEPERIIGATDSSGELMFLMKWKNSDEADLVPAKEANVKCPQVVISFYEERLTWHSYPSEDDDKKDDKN
#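 HP1-beta protein (50 nM final) preincubated 30 min at room temperature with biotinylated H3(1-18)K9me3 peptide (50 nM) in PBS pH 7.4, 0.01% Tween-20, then compound added for 30 min. AlphaScreen streptavidin donor/nickel chelate acceptor beads (10 ug/mL final), 30 min dark, luminescence read.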
# GLS inhibitor: inhibitors of human glutaminase (GLS); O94925; GLS enzymatic activity, qHTS titration; Potency, µM (series often up to 45.5 µM), for the others: at the top dose activity change, negative = inhibition, hits mostly inhibitors; 410,000 compounds, 0.21% hits; AID 624170; also: % is scaled to controls: 0 for no effect and ±100 for the full control effect
#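 Coupled fluorescence readout: glutamate oxidase/HRP/Amplex Red detect glutamate formed by hKGA from L-glutamine (1 mM solution added). Buffer 45 mM KH2PO4 pH 8.2, 0.02% Tween-20; reads at t0 and 30 min RT.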
# * hit, by the source's call; ? = inconclusive; . = not tested or not shown; ! = a repeat was not active; [ ] = dose if it differs, or a comment. Calls follow the shape of the dose curve; as a rule, active = well fitted curve in the direction sought with a large enough effect; inconclusive = small, poorly fitted or top-dose-only effect, or another doubt; inactive = no such curve, though single readings can be large; an effect the other way counts as inactive or inconclusive. Potency is read from the fitted curve at half-maximal effect.
SMILES,G9a block,BAZ2B inh,JMJD2A Tudor inh,HP1b chromo inh,GLS inhibitor
COc1ccc(NC(=O)C(C)N=C2NS(=O)(=O)c3ccccc32)cc1S(N)(=O)=O (stereo unspecified),12%[12.7 µM],0%,9%,32%,12%
Cc1nc2c(C(=O)NCc3ccccc3Cl)cnn2c(C)c1Cc1ccccc1,0%[59 µM],1%,-15%,43%,-12%
CCOc1cc(N2CCOCC2)c(OCC)cc1NC(=O)c1nn(CC)c(=O)c2ccccc12,?,50µM*,50µM*,-40%,11%
Cc1cc2c(s1)c1cnn(Cc3cccc(C)c3F)c(=O)c1n2C,.,.,-23%,.,.
Cc1ccc(-n2ncc(C(=O)NCCc3ccsc3)c2C2CCN(C(=O)OC(C)(C)C)CC2)c(C)c1,-28%[59 µM],0%[57.1 µM],-30%,24%,13%
CC(C)(C)c1cc(NCCCn2ccnc2)n2ncc(-c3ccccc3)c2n1,?,56µM*,?,10%,-2%
O=C(COC(=O)c1ccccn1)Nc1cccnc1Cl,28µM*,79µM*,?,-1%,-4%
COc1ccc(C2=Nc3ccc(OC(F)(F)F)cc3NC(c3cccnc3)=N2)cc1,-22%[59 µM],-9%,?,10%,-1%
CC(NC(=O)COC(=O)C1CCN(c2ccc(C(F)(F)F)cn2)CC1)c1ccc(F)cc1 (stereo unspecified),12%[12.7 µM],4%,1%,36%,-1%
CN(C)c1ncc2nc(-c3cn(C)c4ccccc34)c(=O)n(C[C@H]3CCCO3)c2n1,1%[0.501 µM],.,.,.,.
NS(=O)(=O)c1ccc2nc(NC(=O)Nc3ccc(F)cc3)sc2c1,50µM*,1%,-16%,3%,0%
C#CCOc1ccc(Cl)cc1/C=C1/C(=O)ON=C1C,32µM*,?,35µM*,15%,-3%
CC1=CC(C)(C)Nc2ccc(OC(=O)C(Cc3ccccc3)N3C(=O)c4ccccc4C3=O)cc21 (stereo unspecified),?,?,?,?,-3%
Brc1ccc2[nH]c3nc(SCCN4CCOCC4)nnc3c2c1,40µM*,-12%,79µM*!,6%,21%
CCOC(=O)C1=C(C)N=c2s/c(=C/c3ccc(OCC(=O)O)c(OC)c3)c(=O)n2C1c1ccc(Cl)cc1 (stereo unspecified),.,.,20µM*,32µM*,?
CC1=NN(c2ccccc2)C(=O)C1C(=O)c1ccc(Cl)cc1 (stereo unspecified),40µM*,-28%,-12%,77%,4%
Fc1cccc(CCN2CCNC[C@@H]2Cc2ccccc2)c1,.,.,56µM*,14%,?
O=C(NCc1ccc(F)cc1)c1c2c(nc3ccccc13)CCN(Cc1ccccc1)C2,45µM*,8%,7%,28%,-1%
S=c1[nH]cnc2scc(-c3ccc(Cl)cc3)c12,45µM*,-1%,-29%,?,?
Cc1ccc(-c2c(C#N)c(N)nc3c2CCCC3)o1,7.9µM*,?,-10%,40%,1%
Cc1ccc(S(=O)(=O)C(C#N)c2nc3ccccc3nc2N2CCCCC2)cc1 (stereo unspecified),45µM*,6%,.,.,.
Cc1ccc(O)c(N=CC2=C(O)c3ccccc3C2=O)c1,32µM*,40µM*,?,-33%,-2%
CNCCCC1c2ccccc2C=Cc2ccccc21,22%[59 µM],-3%,-14%,10%,5%
CCN=C1NN=C(c2cc(C)n(Cc3ccco3)c2C)CS1,-14%[59 µM],-39%,?,-13%,2%
O=C(CSc1nnc(SCc2ccccc2)s1)N/N=C/C=C\c1ccco1,10µM*,14µM*,13µM*,?,-1%
SMILES,G9a block,BAZ2B inh,JMJD2A Tudor inh,HP1b chromo inh,GLS inhibitor
CC1=CC(C)C(=O)N(C)C(C)=C1 (stereo unspecified),.,.,.,.,-1%
CN(C)c1ccc(C(CNC(=O)c2ccccc2Br)c2c[nH]c3ccccc23)cc1 (stereo unspecified),10µM*,14µM*,-21%,24%,-3%
O=C1CN(C(=O)N[C@@H](Cc2ccccc2)C(=O)N[C@@H](C(=O)O)c2ccccc2)c2ccccc2N1,-9%[59 µM],-5%,32µM*,18%,6%
COc1cc(/C=C/C(=O)c2ccc(NS(=O)(=O)c3ccc(C)cc3)cc2)cc(OC)c1O,40µM*,?,-33%,?,5%
Cc1ccc(NC(=O)c2ncoc2-c2ccco2)cc1Cl,-4%[12.7 µM],-20%,12%,9%,-5%
CC(=O)N(CC(O)CN(C(C)=O)c1c(I)c(C(=O)NC[C@@H](O)CO)c(I)c(C(=O)NC[C@@H](O)CO)c1I)c1c(I)c(C(=O)NC[C@@H](O)CO)c(I)c(C(=O)NC[C@@H](O)CO)c1I,32%[21.5 µM],.,.,.,?
C[C@@H]1CCCCO[C@H](CN(C)S(=O)(=O)c2ccccc2)[C@@H](C)CN([C@H](C)CO)C(=O)c2cc(NC(=O)Cc3ccccc3)ccc2O1,.,.,.,.,-3%
O=C(NCC1CCCO1)c1nn2c(C(F)(F)F)cc(-c3cccs3)nc2c1Br (stereo unspecified),20%,6%,-10%,14%,4%
COc1ccc(-c2cn3nc(SCC(=O)Nc4ccc(C)c(Cl)c4)ccc3n2)cc1,8%[59 µM],15%,13%,32%[57 µM],4%
CN(C(=O)c1ccc(OC2CCN(Cc3ccccn3)CC2)cc1)C1CCCCC1,19%,-24%,-14%,56%,-3%
Cc1ccc(C(=O)N2CCC(c3c[nH]c4ccccc34)(c3c[nH]c4ccccc34)CC2)cc1,-5%[59 µM],-27%,-36%,0%,5%
COc1ccc(S(=O)(=O)c2ccccc2)cc1NS(=O)(=O)c1cccc(C(=O)O)c1,15%[2.33 µM],?,?,3%,-12%
O=C(Cc1ccccc1)Nc1ccc2c(c1)OC1(CCCC1)O2,?,-39%,-34%,-8%,-2%
N#Cc1c2n(c3c(=S)nc[nH]c13)CCCCC2,.,-32%,35µM*,-12%,3%
NC(=O)CC(NC(=O)c1ccc(Br)cc1)c1ccc(NC2CCCCCCC2)c([N+](=O)[O-])c1 (stereo unspecified),79µM*,?,?,-16%,0%
CCCN(Cc1nnc(-c2ccccc2Cl)o1)C(=O)c1cc([N+](=O)[O-])cc([N+](=O)[O-])c1,50µM*,.,-27%,0%,-1%
COc1ccc(C(=O)N/C(=C\c2cccc([N+](=O)[O-])c2)C(=O)Nc2cccc(C(=O)O)c2)cc1,2%,-3%,1%[11.4 µM],14%,-15%
O=C1/C(=C/c2ccncc2)SC(=S)N1Cc1ccccc1,.,11µM*,25µM*,45µM*,4%
Cc1ccc2c(c1)c1c(n2CC(O)CNC2CCCCC2)CCCC1 (stereo unspecified),40µM*,50µM*,32µM*,?,10%
O=C1CN(C(=O)c2ccc(S(=O)(=O)N3CCCCC3)cc2)C(c2ccc(F)cc2)c2cc(Br)ccc2N1 (stereo unspecified),?,-5%,-22%,15%,-13%
CCC1=C(c2ccc(C)cc2)S(=O)(=O)N=C1N1CCC(C(=O)NCCCN2CCCCC2C)CC1 (stereo unspecified),-12%,-15%,18%,47%,-12%
CCCCN(C(=O)c1ccc(C)cc1)c1c(N)n(CCC)c(=O)[nH]c1=O,11%,-11%,-17%,21%,-3%
